Screening results: PubChem BioAssay, National Center for Advancing Translational Sciences (NCATS)
Shown are actives, neighbours in structure and some others; about 13% of the full set was active somewhere.
Pf growth 96h: inhibits malaria parasite growth, 96 h. P. falciparum luciferase reporter growth, 96 h. Potency, µM (series often up to 28.7 µM), for the others: top-dose activity change, negative = inhibition, usual class: inhibitors. 6.9% of 320,000 active; note: potency is the fitted concentration of half-maximal effect
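Delayed-death screen, second-generation endpoint: infected erythrocytes, 2% hematocrit, 0.05% parasitemia final; 96 hours at 37 C, 5% CO2; luciferase detection reagent; luminescence decrease equals reduced growth.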
Pf growth 48h: P. falciparum growth inhibition at 48 hours (one generation); P. falciparum luciferase growth in erythrocytes, 48 h; Potency, µM (top dose mostly 28.7 µM), inactives show top-dose activity change, negative = inhibition, actives largely listed as inhibitors; 5.9% of 310,000 active; AID 504832; note: potency is the fitted concentration of half-maximal effect
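First compound was added to culture medium, then infected red cells at 0.1% parasitemia and 2% hematocrit (final). After incubation at 37 C under 5% CO2, luciferase detection reagent was dispensed and light output recorded.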
HCV inhibitor: blocks hepatitis C virus; Huh7.5.1 HCVcc-Cre infection, luciferase reporter, 44 h; Potency, µM (doses to about 41.8 µM), for the others: top-dose activity change, negative = inhibition, most hits filed as inhibitors; 3.4% of 340,000 active; AID 651820; note: potency is the fitted concentration of half-maximal effect
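Reporter virus HCVcc-Cre (~0.5 moi) infects cells exposed to compound; seeding density 1,000 cells/well with 4 h settling beforehand. Luminescence, 15 sec read, taken 44 h post-infection following a 15 min RT substrate incubation.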
HCMV inh: human cytomegalovirus inhibition; HFF cells, HCMV-luciferase reporter, 72 h; active compounds read low; activity change, negative = inhibition, % at 57.5 µM; 4.5% of 410,000 active; in the data active = activity change below about -60%; inconclusive = no clear call, values can overlap the other calls; inactive = above about -39%
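HFF cells seeded 16 h at 37C, treated with compounds, infected with luciferase-reporter HCMV at MOI 1 PFU/cell; luciferase read at 72 h post infection, normalized to buffer-only and Salinomycin controls.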
* marks the source's active call; other numbers are inactive results; ? = inconclusive; nt = no result shown; [ ] = dose if it differs, or a comment. Unless noted, calls come from the whole dose curve; as a rule, active = well fitted inhibition curve with a large enough effect; inconclusive = small, poorly fitted or top-dose-only effect, or another doubt; inactive = no such curve, though single readings can be large or run the other way. % is set by controls: 0 for no effect and ±100 for the full control effect.

SMILES	Pf growth 96h	Pf growth 48h	HCV inhibitor	HCMV inh
c1ccc(CN2CCC(N3CCN(Cc4ccc5c(c4)OCO5)CC3)CC2)cc1	?	15µM*	?	?
CCCc1ccc2oc(C(=O)N(C)CCn3ccnc3C)c(C)c2c1	65%	-1%	?	-25
O=C(NCc1cccs1)c1nn(-c2ccccc2Cl)nc1CO	nt	nt	nt	-23
Cc1ccc(CNC(=O)C(=O)NCC(c2ccc3c(c2)OCO3)N2CCOCC2)cc1 (centres undefined)	nt	nt	nt	-18
COCCNC(=S)N1CCN(C(c2ccccc2)c2ccccc2)CC1	?	-17%	4%	-23
O=C(c1ccc2c(c1)N(Cc1ccc(Cl)cc1)C(=O)c1ccccc1S2=O)N1CCOCC1 (centres undefined)	nt	nt	nt	3
Cc1ccc(C)c(C(O)c2ncc(-c3ccc(C(F)(F)F)cc3)[nH]2)c1 (centres undefined)	nt	nt	nt	-10
COc1ccc(CC(N)c2csc(NC(=O)c3ccccc3)n2)cc1 (centres undefined)	nt	nt	nt	60
O=C1CSC(=S)N1Cc1cccnc1	18%	-30%	?	-98*
O=C(Nc1cccc(S(=O)(=O)N2CCCCC2)c1)c1ccc(OCC2CCCO2)cc1 (centres undefined)	?	?	?	-66*
COc1ccc(-c2csc(C(C)(O)c3cccnc3)n2)cc1 (centres undefined)	nt	nt	nt	-69*
CCOC(=O)C1(Cc2cccc(OC)c2)CCCN(C(=O)c2cc(C)on2)C1 (centres undefined)	6.6µM*	-15%	nt	67
CCOc1ccc(CCNC(=O)c2cc(C)on2)cc1OCC	?	10µM*	-9%	11
Cc1cc(NC(=O)CSc2ncc(C(=O)Nc3ccc(F)cc3)c(=O)n2C)no1	nt	nt	nt	41
COc1ccc(CC(N)c2csc(NC(=O)c3ccc(OC)cc3)n2)cc1 (centres undefined)	nt	nt	nt	-16
FC(F)(F)c1cc(Nc2ccccc2)nc(-c2ccccn2)n1	?	2.9µM*	?	nt
CN(C)S(=O)(=O)c1ccc(NC(=O)N2CCN(c3ccccc3Cl)CC2)cc1	?	13µM*	4%	-37
CCOc1ccc(NC(=O)COc2ccc(C(=O)NC(C)c3ccc(S(N)(=O)=O)cc3)cc2OC)cc1 (centres undefined)	?	12µM*	-9%	-16
COc1ccc(OCc2ccc(-c3nc(C#N)c(NC(C)c4ccccc4)o3)o2)cc1 (centres undefined)	nt	nt	nt	-14
CCOC(=O)/C=C/S(=O)(=O)c1ccc(NC(C)=O)cc1	nt	-29%	?	-99*
COC(=O)C(CCSC)NC(=O)c1c(C)oc2ncn(CC(C)C)c(=O)c12 (centres undefined)	nt	nt	nt	0
COc1cc(CN(C)Cc2cc(=O)oc3cc(C)c(Cl)cc23)ccc1OC(F)F	?	?	10µM*	-20
Cc1cccc(C)c1NC(=O)Cn1cc(S(=O)(=O)Cc2ccc(F)cc2)c2ccccc21	nt	nt	nt	0
COc1ccc(NC(=O)C(C)N2Cc3ccccc3C2=O)cc1OC (centres undefined)	nt	nt	nt	2
C[C@]12CCCC3=CC(=O)C=CC31OCC2 (some centres undefined)	nt	nt	nt	0
SMILES	Pf growth 96h	Pf growth 48h	HCV inhibitor	HCMV inh
Cc1cc(C)c2nc(NC(=O)c3ccc(S(=O)(=O)N4CCC(C)CC4)cc3)sc2c1	nt	nt	nt	-3
O=[N+]([O-])c1cc(C(F)(F)F)ccc1N1CCN(S(=O)(=O)c2ccc3ccccc3c2)CC1	-33%	?	6.3µM*	-69*
O=S(=O)(Nc1cc(F)ccc1F)c1ccc2[nH]c3c(c2c1)CCCCC3	nt	nt	nt	-6
COc1c(C)cc(C(=O)C2CCCN(C(=O)c3ccoc3)C2)cc1C (centres undefined)	?	24%	9%	-81*
COc1ccc(NC2=NC(=S)N(c3ccccc3C)C23CCCCC3)cc1	-74%	nt	2%	-18
CCCc1nc(SCC(=O)N2CCCc3ccccc32)c2c(=O)n(C)c(=O)n(C)c2n1	?	?	10µM*	nt
CCCS(=O)(=O)N1CCN=C1SCc1cccnc1	?	?	5%	-62*
O=C(Nc1ccc(C(F)(F)F)cc1)c1ccccc1	217%	323%	-2%	-6
CCOC(=O)C1(Cc2cccc(Cl)c2)CCCN(C(=O)c2cccc(C)n2)C1 (centres undefined)	?	?	18µM*	1
CCN(CC)CC(O)Cn1c(C)c(-c2ccccc2)c2cc([N+](=O)[O-])ccc21 (centres undefined)	21%	nt	14µM*	-68*
Cc1cccc(C)c1NC(=S)NC1CCCCC1	10µM*	-21%	-5%	8
